Out of some 3,200 compounds screened, about 300 (9.4%) showed activity. Shown is part of a subset that was picked to be rich in actives.
Test system: A673/TR/shEF
Test: cell viability (LOESS-normalised, relative to median of negative controls) (log2 ratio); higher = more viable cells (less compound effect), active = hit call of the paper (over 3 MAD below the median)
Settings: treatment time: 72 h
Outline: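 Viability of A673/TR/shEF Ewing sarcoma cells was determined by CellTiter-Glo luminescence. The cells, at 1,500 per well in 384-well plates, were grown with or without doxycycline from 24 h before compound addition to switch on EWS-FLI1 shRNA knockdown, then exposed for three days to library compounds at two or more concentrations or to DMSO controls. Signals were LOESS-corrected plate by plate, normalised to the negative-control median and log2-transformed.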

[1] = 0.025 µM, library screen: screen2, EWS-FLI1 expression: high (no doxycycline)
[2] = 0.025 µM, library screen: screen2, EWS-FLI1 expression: low (doxycycline-induced shRNA knockdown)
[3] = 0.103 µM, library screen: screen3, EWS-FLI1 expression: high (no doxycycline)
[4] = 0.103 µM, library screen: screen3, EWS-FLI1 expression: low (doxycycline-induced shRNA knockdown)
[5] = 0.25 µM, library screen: screen1, EWS-FLI1 expression: high (no doxycycline)
[6] = 0.25 µM, library screen: screen1, EWS-FLI1 expression: low (doxycycline-induced shRNA knockdown)
[7] = 0.25 µM, library screen: screen2, EWS-FLI1 expression: high (no doxycycline)
[8] = 0.25 µM, library screen: screen2, EWS-FLI1 expression: low (doxycycline-induced shRNA knockdown)
[9] = 0.308 µM, library screen: screen3, EWS-FLI1 expression: high (no doxycycline)
[10] = 0.308 µM, library screen: screen3, EWS-FLI1 expression: low (doxycycline-induced shRNA knockdown)
[11] = 0.926 µM, library screen: screen3, EWS-FLI1 expression: high (no doxycycline)
[12] = 0.926 µM, library screen: screen3, EWS-FLI1 expression: low (doxycycline-induced shRNA knockdown)
[13] = 2.5 µM, library screen: screen1, EWS-FLI1 expression: high (no doxycycline)
[14] = 2.5 µM, library screen: screen1, EWS-FLI1 expression: low (doxycycline-induced shRNA knockdown)
[15] = 2.5 µM, library screen: screen2, EWS-FLI1 expression: high (no doxycycline)
[16] = 2.5 µM, library screen: screen2, EWS-FLI1 expression: low (doxycycline-induced shRNA knockdown)
[17] = 2.8 µM, library screen: screen3, EWS-FLI1 expression: high (no doxycycline)
[18] = 2.8 µM, library screen: screen3, EWS-FLI1 expression: low (doxycycline-induced shRNA knockdown)
[19] = 8.3 µM, library screen: screen3, EWS-FLI1 expression: high (no doxycycline)
[20] = 8.3 µM, library screen: screen3, EWS-FLI1 expression: low (doxycycline-induced shRNA knockdown)
[21] = 25 µM, library screen: screen2, EWS-FLI1 expression: high (no doxycycline)
[22] = 25 µM, library screen: screen2, EWS-FLI1 expression: low (doxycycline-induced shRNA knockdown)
[23] = 25 µM, library screen: screen3, EWS-FLI1 expression: high (no doxycycline)
[24] = 25 µM, library screen: screen3, EWS-FLI1 expression: low (doxycycline-induced shRNA knockdown)
[25] = 0.025 µM, library screen: screen1, EWS-FLI1 expression: high (no doxycycline)
[26] = 0.025 µM, library screen: screen1, EWS-FLI1 expression: low (doxycycline-induced shRNA knockdown)
[27] = 25 µM, library screen: screen1, EWS-FLI1 expression: high (no doxycycline)
[28] = 25 µM, library screen: screen1, EWS-FLI1 expression: low (doxycycline-induced shRNA knockdown)

Measured: cell viability (log2)

CC[C@@]1(O)C(=O)OCc2c1cc1n(c2=O)Cc2cc3ccccc3nc2-1
inactive: [1] -0.0654 | [2] 0.049 | [4] -0.0714
active: [3] -1.01 | [5] -2.18 | [6] -0.586 | [7] -2.99 | [8] -0.42 | [9] -2.37 | [10] -0.543 | [11] -3.61 | [12] -0.88 | [13] -1.57 | [14] -0.388 | [15] -3.53 | [16] -0.945 | [17] -4.24 | [18] -1.16 | [19] -4.26 | [20] -1.3 | [21] -4.09 | [22] -1.25 | [23] -4.26 | [24] -2.33

C[C@]12CCC(=O)C=C1C=CC1C2CC[C@@]2(C)C1CC[C@@]2(O)CCC(=O)O (stereo not given in full)
inactive: [5] 0.0813 | [6] -0.0168 | [13] 0.15 | [14] -0.00183

N[C@@H](Cc1ccc(N(CCCl)CCCl)cc1)C(=O)O
inactive: [5] 0.0874 | [6] 0.0161 | [7] 0.175 | [8] 0.17 | [13] 0.00755 | [14] 0.0488 | [15] 0.22 | [16] 0.172

O=C(O)CCCc1ccc(N(CCCl)CCCl)cc1
inactive: [1] 0.0942 | [2] 0.0711 | [5] 0.0971 | [6] 0.0808 | [7] 0.12 | [8] 0.0418 | [13] 0.142 | [14] 0.131 | [15] 0.101 | [16] 0.11 | [22] 0.0238
active: [21] -0.0762

Cn1c(CCCC(=O)O)nc2cc(N(CCCl)CCCl)ccc21
inactive: [3] 0.058 | [4] 0.0297 | [9] -0.00941 | [10] 0.026 | [11] -0.00645 | [12] 0.00947 | [17] -0.0453 | [18] -0.00369 | [19] 0.00708 | [20] 0.0974 | [23] -0.0533 | [24] 0.0463

CC(=O)CC1CCCCN1 (stereo not given)
inactive: [5] 0.0906 | [6] -0.00634 | [13] 0.0756 | [14] -0.083

CC(=O)O[C@@H]1CC2C(C)(C)[C@H](O)C=C[C@]2(C)C2CC[C@]3(C)C(=CC(=O)O[C@H]3c3ccoc3)[C@@]21C (stereo not given in full)
inactive: [5] 0.113 | [6] 0.0781 | [13] 0.222 | [14] 0.195

CCc1cccc(CC)c1N(COC)C(=O)CCl
inactive: [5] 0.0413 | [6] -0.00378 | [13] 0.0617 | [14] 0.0338

CC1(C)C(C=C(Cl)Cl)C1C(=O)OC(C#N)c1cccc(Oc2ccccc2)c1 (stereo not given)
inactive: [25] 0.0827 | [26] 0.0478 | [5] 0.102 | [6] -0.0402 | [13] 0.0354 | [14] -0.0899
active: [27] -0.287 | [28] -0.665

CC(C)C(C(=O)OC(C#N)c1cccc(Oc2ccccc2)c1)c1ccc(Cl)cc1 (stereo not given)
inactive: [25] 0.0912 | [26] 0.0926 | [5] 0.0365 | [6] 0.00166 | [13] 0.0694 | [14] 0.0411 | [27] 0.0435 | [28] 0.0476

CC1(C)[C@H](C(=O)O[C@H](C#N)c2cccc(Oc3ccccc3)c2)[C@@H]1C=C(Br)Br
inactive: [25] 0.0513 | [26] -0.0407 | [5] 0.047 | [6] 0.086 | [13] 0.112 | [14] 0.12 | [27] -0.0163 | [28] 0.0977

CC1(C)C(=O)C=C[C@]2(C)C3CC[C@@]4(C)[C@H](c5ccoc5)C[C@H]5O[C@]54C3[C@H](O)CC12 (stereo not given in full)
inactive: [5] 0.0404 | [6] 0.00309 | [13] 0.102 | [14] 0.0462

C[C@H]1C(=O)O[C@@H]2CCN3CC=C(COC(=O)[C@](C)(O)[C@]1(C)O)[C@H]23
inactive: [1] 0.0665 | [2] 0.0541 | [5] 0.00981 | [6] 0.0549 | [7] 0.122 | [8] 0.0363 | [13] 0.0901 | [14] 0.111 | [15] 0.0833 | [16] 0.0416 | [21] 0.0406 | [22] 0.0625

COC(=O)[C@]1(C)CC[C@]2(C)CC[C@]3(C)C4=CCc5c(cc(O)c(O)c5C)[C@]4(C)CC[C@@]3(C)[C@@H]2C1
active: [13] -1.44 | [14] -0.357
inactive: [5] 0.0264 | [6] 0.158

Cc1c(O)c(O)cc2c1CC=C1[C@@]2(C)CC[C@@]2(C)[C@@H]3C[C@](C)(C(=O)O)CC[C@]3(C)CC[C@]12C
inactive: [5] 0.102 | [6] 0.0187 | [13] 0.0348 | [14] 0.22

Reference: the supplement of paper PMC6089552
